From PubChem BioAssay (Tox21)
Results filed as inconclusive are left out. The source made the active and inactive calls. Unless noted, calls follow the shape of the full dose curve.

Key:
[1] = qHTS assay to identify small molecule agonists of the vitamin D receptor (VDR) signaling pathway - cell viability counter screen (AID 743224; active = well fitted curve in the direction sought with a large enough effect in the repeat runs; an effect the other way counts as inactive or inconclusive; also: series mostly up to about 63 µM; % is scaled to controls: 0 for no effect and ±100 for the full control effect; nearly all actives have a fitted effect of over 50% in size)
Method in brief: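 VDR-bla cells, 4 h after plating, exposed to compounds for 16 h at 37C; viability then read in the same wells as CellTiter-Glo luminescence after 30 min at room temperature, following the bla FRET read.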

[2] = qHTS assay to identify small molecule antagonists of the vitamin D receptor (VDR) signaling pathway - cell viability counter screen (AID 743225; active = well fitted curve in the direction sought with a large enough effect in the repeat runs; an effect the other way counts as inactive or inconclusive; also: % is scaled to controls: 0 for no effect and ±100 for the full control effect; nearly all actives have a fitted effect of over 50% in size)
Method in brief: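 Viability counter screen run in the same wells as the beta-lactamase reporter assay: HEK 293T VDR-UAS-bla cells, 16 h compound exposure at 37C with 3 nM (final) 1-alpha,25-dihydroxyvitamin D3. CellTiter-Glo luminescence, 30 min, room temperature.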

[3] = qHTS assay to identify small molecule agonists of the NFkB signaling pathway (AID 1159509; active = well fitted curve in the direction sought with a large enough effect in the signal ratio in the repeat runs, not every such curve was filed as active; the % refers to the signal ratio; also: series mostly up to about 61 µM; % is scaled to controls: 0 for no effect and ±100 for the full control effect)
Method in brief: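 ME-180 NFkB-bla, 2,000 cells/well, overnight plating; cpd pinned in DMSO, 5 h 37 C; B/G FRET substrate 1.5 h RT; ex 405, em 460/530 nm.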

[4] = qHTS assay to identify small molecule agonists of the NFkB signaling pathway - cell viability counter screen (AID 1159515); also: series mostly up to about 61 µM; % is scaled to controls: 0 for no effect and ±100 for the full control effect; nearly all actives have a fitted effect of over 55% in size
Method in brief: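 NFkB-bla ME-180 cells, 2,000/well, plated overnight at 37 C; compound added for 5 hr at 37 C. Viability read in the same wells as the bla reporter, by CellTiter-Glo luminescence after 30 min at room temperature.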

[5] = qHTS assay to identify small molecule agonists of the endoplasmic reticulum stress response signaling pathway (AID 1159516; active = well fitted activation curve with a large enough effect in the signal ratio in the repeat runs, not every such curve was filed as active; the % refers to the signal ratio; also: % is scaled to controls: 0 for no effect and ±100 for the full control effect)
Method in brief: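 CellSensor ESRE-bla HeLa cells, 1,500 per well, plated overnight, then exposed to compounds for 5 hr at 37 C. Beta-lactamase reporter read with LiveBLAzer B/G FRET substrate after 2 hr at room temperature, 405 nm excitation, 460 and 530 nm emission.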

[6] = qHTS assay to identify small molecule agonists of the endoplasmic reticulum stress response signaling pathway - cell viability counter screen (AID 1159517);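 also: HeLa cells carrying an ER stress response element beta-lactamase reporter; series mostly up to about 61 µM; % is scaled to controls: 0 for no effect and ±100 for the full control effect; nearly all actives have a fitted effect of over 50% in size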
Method in brief: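 CellTiter-Glo was added to wells already read for beta-lactamase FRET, and luminescence was recorded 30 min later. Cells: ESRE-bla HeLa, 1,500 per well, compound exposure 5 hr at 37 C.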

[7] = qHTS assay to identify small molecule antagonists of the retinoid-related orphan receptor gamma (ROR-gamma) signaling pathway - cell viability counter screen (AID 1159520; active = well fitted curve in the direction sought with a large enough effect in the repeat runs; an effect the other way counts as inactive or inconclusive; also: % is scaled to controls: 0 for no effect and ±100 for the full control effect; nearly all actives have a fitted effect of over 50% in size)
Method in brief: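 Tet-on ROR gamma CHO cells (1,000/well) were plated 4 hr, given compounds in DMSO for 2 hr at 37 C, then induced with 1 uM final doxycycline for 16 hr. Viability was read as ATP by CellTiter-Glo luminescence after 30 min.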

[8] = biological target: Nuclear receptor ROR-gamma (Homo sapiens) (UniProt P51449); experiment: qHTS assay to identify small molecule antagonists of the retinoid-related orphan receptor gamma (ROR-gamma) signaling pathway (AID 1159521; active = well fitted curve in the direction sought with a large enough effect in the repeat runs; an effect the other way counts as inactive or inconclusive)
Method in brief: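 Luminescence readout (ONE-Glo, 30 min RT) after 16 h doxycycline induction; loss of signal scored as antagonism. CHO cells with TET-inducible RORγ and RORE-LUC reporter; compounds added 2 h before 1 uM final doxycycline.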

[9] = qHTS assay to identify small molecule agonists of the AP-1 signaling pathway - cell viability counter screen (AID 1159525); also: nearly all actives have a fitted effect of over 55% in size
Method in brief: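 ME-180 AP-1-bla, 2500 cells/well, Opti-MEM + 0.5% dialyzed FBS; overnight 37 °C; cpd 15-pt titration, 5 h 37 °C; CellTiter-Glo 30 min RT; luminescence read; normalised to TOAB and DMSO controls.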

[10] = qHTS assay to identify small molecule agonists of the AP-1 signaling pathway (AID 1159526); also: % is scaled to controls: 0 for no effect and ±100 for the full control effect

N#CCc1ccccc1[N+](=O)[O-]
inactive: outcome [1] | outcome [2] | outcome [3] | outcome [4] | outcome [5] | outcome [6] | Potency [7] | Potency [8] | outcome [9] | Potency [10]

CC(C)COC(=O)C(C)C
inactive: outcome [1] | outcome [2] | outcome [3] | outcome [4] | outcome [5] | outcome [6] | Potency [7] | Potency [8] | outcome [9] | Potency [10]

CC(=O)CCc1ccc(O)cc1
inactive: outcome [1] | outcome [2] | outcome [3] | outcome [4] | outcome [5] | outcome [6] | Potency [7] | Potency [8] | outcome [9] | Potency [10]

O=C(O)c1ccccc1-c1ccc(C(F)(F)F)cc1
inactive: outcome [1] | outcome [2] | outcome [3] | outcome [4] | outcome [5] | outcome [6] | Potency [7] | Potency [8] | outcome [9] | Potency [10]

C1CCCCCCCCCCC1
inactive: outcome [1] | outcome [2] | outcome [3] | outcome [4] | outcome [5] | outcome [6] | activity, negative = cytotoxicity [7] 0.201% [at 19 µM] | activity change, negative = inhibition [8] -5.57% [at 19 µM] | viability change, negative = cytotoxic [9] 0.327% [at 15.8 µM] | activation [10] -0.287% [at 15.8 µM]

CCCCC=O
inactive: outcome [1] | outcome [2] | outcome [3] | outcome [4] | outcome [5] | outcome [6] | Potency [7] | Potency [8] | outcome [9] | Potency [10]

c1ccc(CCCc2ccccn2)cc1
inactive: outcome [1] | outcome [2] | outcome [3] | outcome [4] | outcome [5] | outcome [6] | Potency [7] | Potency [8] | outcome [9] | Potency [10]

CCN(CC)C(=O)c1ccc(O)c(OC)c1
inactive: outcome [1] | outcome [2] | outcome [3] | outcome [4] | outcome [5] | outcome [6] | Potency [7] | Potency [8] | outcome [9] | Potency [10]

OC[C@H]1O[C@@H]2O[C@H]3[C@H](O)[C@@H](O)[C@@H](O[C@H]4[C@H](O)[C@@H](O)[C@@H](O[C@H]5[C@H](O)[C@@H](O)[C@@H](O[C@H]6[C@H](O)[C@@H](O)[C@@H](O[C@H]7[C@H](O)[C@@H](O)[C@@H](O[C@H]8[C@H](O)[C@@H](O)[C@@H](O[C@H]9[C@H](O)[C@@H](O)[C@@H](O[C@H]1[C@H](O)[C@H]2O)O[C@@H]9CO)O[C@@H]8CO)O[C@@H]7CO)O[C@@H]6CO)O[C@@H]5CO)O[C@@H]4CO)O[C@@H]3CO
inactive: outcome [1] | outcome [2] | outcome [3] | outcome [4] | outcome [5] | outcome [6] | Potency [7] | Potency [8] | outcome [9] | Potency [10]

CCCC(C)C(=O)O (stereo not given)
inactive: outcome [1] | outcome [2] | outcome [3] | outcome [4] | outcome [5] | outcome [6] | Potency [7] | Potency [8] | outcome [9] | Potency [10]

CN(C)N=Nc1ccccc1
inactive: outcome [1] | outcome [2] | outcome [3] | outcome [4] | outcome [5] | outcome [6] | Potency [7] | Potency [8] | outcome [9] | Potency [10]

CCc1cc(S(=O)(=O)O)c2cc(C(C)C)cccc1-2
inactive: outcome [1] | outcome [2] | outcome [3] | outcome [4] | outcome [5] | outcome [6] | Potency [7] | Potency [8] | outcome [9] | Potency [10]

COC(=O)c1ccc(C(=O)OC)c(C(=O)OC)c1
inactive: outcome [1] | outcome [2] | outcome [3] | outcome [4] | outcome [5] | outcome [6] | Potency [7] | Potency [8] | outcome [9] | Potency [10]

NC(=O)Nc1nc2ccccc2[nH]1
inactive: outcome [1] | outcome [2] | outcome [3] | outcome [4] | outcome [5] | outcome [6] | Potency [7] | Potency [8] | outcome [9] | Potency [10]

COc1cc(O)cc(O)c1
inactive: outcome [1] | outcome [2] | outcome [3] | outcome [4] | outcome [5] | outcome [6] | Potency [7] | Potency [8] | outcome [9] | Potency [10]

CC(C)COC(=O)c1ccccc1O
inactive: outcome [1] | outcome [2] | outcome [3] | outcome [4] | outcome [5] | outcome [6] | Potency [7] | Potency [8] | outcome [9] | Potency [10]

Nc1cc(N)cc(C(=O)O)c1
inactive: outcome [1] | outcome [2] | outcome [3] | outcome [4] | outcome [5] | outcome [6] | Potency [7] | Potency [8] | outcome [9] | Potency [10]

Cc1ncc(CSSCc2cnc(C)c(O)c2CO)c(CO)c1O
inactive: outcome [1] | outcome [2] | outcome [3] | outcome [4] | outcome [5] | outcome [6] | Potency [7] | Potency [8] | outcome [9] | Potency [10]

CC(C)[N+](C)(C)CC(O)COc1cccc2ccccc12 (stereo not given)
inactive: outcome [1] | outcome [2] | outcome [3] | outcome [4] | outcome [5] | outcome [6] | Potency [7] | Potency [8] | outcome [9] | Potency [10]

C#CC(O)C(CC)CCCC (stereo not given)
inactive: outcome [1] | outcome [2] | outcome [3] | outcome [4] | outcome [5] | outcome [6] | Potency [7] | Potency [8] | outcome [9] | Potency [10]

CC1=CC(C)C(C=O)C(C)C1 (stereo not given)
inactive: outcome [1] | outcome [2] | outcome [3] | outcome [4] | outcome [5] | outcome [6] | Potency [7] | Potency [8] | outcome [9] | Potency [10]

CCCCCCCCN(C)CCCCCCCC
inactive: outcome [1] | outcome [2] | outcome [3] | outcome [4] | outcome [5] | outcome [6] | Potency [7] | Potency [8] | outcome [9] | Potency [10]

O=S(=O)(c1cccc2cnccc12)N1CCCNCC1
inactive: outcome [1] | outcome [2] | outcome [3] | outcome [4] | outcome [5] | outcome [6] | Potency [7] | Potency [8] | outcome [9] | Potency [10]

CC/C=C\CCCCO
inactive: outcome [1] | outcome [2] | outcome [3] | outcome [4] | outcome [5] | outcome [6] | Potency [7] | Potency [8] | outcome [9] | Potency [10]
